Only some compounds are listed: those with a hit (about 3.9% of all), similar ones and a draw of the others.
HTT-AS act = activates huntingtin-antisense promoter activity. Potency, µM (series often up to 57.5 µM), actives largely listed as activators. HEK293 HTT-AS promoter firefly luciferase reporter, 24 h; response scale: percent change from vehicle, -100% = no light. 48,000 compounds, 0.24% hits. AID 1508624; also: nearly all actives have a fitted effect of over 55% in size
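HEK293 luciferase promoter-reporter cells (2,500/well) plated 24 h, then compounds added at up to 57.5 uM final for 24 h at 37 °C. Firefly luminescence by Dual-Glo, normalized to vehicle (0%) and zero RLU (-100%).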
p53null 32C tox = selectivity test: cytotoxicity in p53 null cells, permissive temperature; H1299-neo p53 null cells, ATP luminescence, 24 h, 32C; Potency, µM (series often up to 46.1 µM), usual class: cytotoxic; 55,000 compounds, 0.62% hits; AID 903; also: nearly all actives have a fitted effect of over 55% in size
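ATP-content luminescence in p53-null H1299-neo cells after 24 h compound exposure (up to 46 uM) at 32C permissive temperature; 0% and 100% killing set by DMSO and 100 uM tamoxifen; Hill-equation AC50.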
p53null 39C tox = p53 null cell cytotoxicity, nonpermissive temperature. AID 904. H1299 p53-null (neo) cells, 39C, ATPlite viability, 24 h. 55,000 compounds, 0.97% hits. Potency, µM (doses to about 46.1 µM), hits mostly cytotoxic; also: nearly all actives have a fitted effect of over 50% in size
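H1299 lung cancer cells, p53-null (H1299-neo) or expressing p53 A138V (H1299-p53A138V), were plated overnight at 37C, then exposed to compounds at up to 46 uM for 24 hr at 39C. Viability was read by ATP-based luminescence.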
GPR32 ag = GPR32 (DRV1) agonism, beta-arrestin recruitment | AID 1346428 | activation, % at 76.9 µM | 48,000 compounds, 2.5% hits | O75388 | CHO-K1 GPR32 beta-arrestin PathHunter luminescence, 90 min; zero percent set by DMSO-only wells;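 active = activation of at least 60% and not above a set upper limit, about 1 call in 100 departs from these limits; inconclusive = activation of 40% to 60%, or above that upper limit; inactive = activation under 40%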
Target sequence (O75388 whole entry, looked up): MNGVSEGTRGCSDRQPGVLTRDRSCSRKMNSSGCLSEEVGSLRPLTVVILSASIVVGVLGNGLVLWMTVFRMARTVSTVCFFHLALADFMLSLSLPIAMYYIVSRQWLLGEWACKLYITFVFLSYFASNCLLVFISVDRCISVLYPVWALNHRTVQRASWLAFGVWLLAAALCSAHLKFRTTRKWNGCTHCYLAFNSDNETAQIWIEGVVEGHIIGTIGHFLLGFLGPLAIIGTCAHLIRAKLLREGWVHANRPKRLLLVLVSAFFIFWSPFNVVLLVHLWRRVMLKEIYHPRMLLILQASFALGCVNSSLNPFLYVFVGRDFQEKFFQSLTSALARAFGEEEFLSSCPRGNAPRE
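Cells are plated overnight, treated with compounds in DMSO for 90 minutes at 37 °C, and developed with PathHunter detection reagent for 1 hour before luminescence is read; signal reflects beta-arrestin binding to GPR32 in engineered CHO-K1 cells.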
HTT promoter inh = inhibits huntingtin promoter activity; Potency, µM (doses to about 57.5 µM), hits mostly inhibitors; HEK293 HTT promoter firefly luciferase reporter, 24 h; 48,000 compounds, 0.93% hits; AID 1508623; also: nearly all actives have a fitted effect of over 50% in size
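Luminescence was read after Dual-Glo reagent and a 10 min room-temperature incubation. Values were normalized to vehicle (0% activity) and zero RLU (-100% activity). Reporter HEK293 cells had been exposed to compounds (up to 57.5 uM final) for 24 h.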
Hits are given with their value; – = inactive; ? = inconclusive; · = no result shown; ! = repeats disagree; [ ] = remark or other dose. Unless noted, calls follow the shape of the dose curve; as a rule, active = well fitted curve in the direction sought with a large enough effect; inconclusive = small, poorly fitted or top-dose-only effect, or another doubt; inactive = no such curve, though single readings can be large; an effect the other way counts as inactive or inconclusive.

SMILES	HTT-AS act	p53null 32C tox	p53null 39C tox	GPR32 ag	HTT promoter inh
COc1ccc(Cc2nccc3cc(OC)c(OC)cc23)cc1OC	–	·	·	119!	–
CN1C[C@H](CNC(=O)OCc2ccccc2)C[C@@H]2c3cccc4c3c(cn4C)C[C@H]21	–	·	·	80!	–
Nc1c(C(=O)Nc2ccc(OC(F)(F)F)cc2)sc2nc3c(cc12)N1CCC3CC1	–	–[9.22 µM]	?	–	7.9µM
COc1ccc2c(c[n+](C)c3c4cc5c(cc4ccc23)OCO5)c1OC	–	·	·	66	?
CO[C@H]1CCC(O[C@H]2C[C@H]([C@]3(C)CC[C@]4(C[C@H](O)[C@@H](C)[C@@H]([C@@H](C)C=C(C)C(=O)[C@H](C)C[C@H](C)C(=O)O)O4)O3)O[C@]3(O[C@@H]([C@H]4O[C@@](O)(CO)[C@H](C)C[C@H]4C)C[C@H]3C)[C@H]2C)O[C@H]1C (some centres not stated)	–	·	·	·	?
C[C@H]([C@H](O)CCC(C)(C)O)[C@H]1CC[C@@]2(O)C3=CC(=O)[C@@H]4C[C@@H](O)[C@@H](O)C[C@]4(C)[C@@H]3CC[C@]12C	–	·	·	·	–
C[C@]12C/C(=C/O)C(=O)C[C@@H]1CC[C@@H]1[C@@H]2CC[C@@]2(C)[C@H]1CC[C@]2(C)O	–	·	·	89	–
CCN(CC)C(=O)c1ccc(C2=CC3(CCNCC3)Oc3cccc(O)c32)cc1	–	·	·	·	–
COc1ccc2c(c1OC)CN1CCc3cc4c(cc3C1C2)OCO4 (configuration not stated)	–	·	·	68	–
Cc1cccc(-c2nc(CN3C(=O)CN=C(c4ccccc4)c4ccccc43)c(C)o2)c1	–	–	–	63	?
Cc1nc2c(=O)n(C)c(=O)nc-2n(C)n1	·	1.3µM	3.2µM	·	·
CC(=O)c1ccc(NC(=O)c2sc3nc4c(cc3c2N)N2CCC4CC2)cc1	–	?	–	–	–
CC[C@@H]1[C@@H](C)O[C@@](O)([C@@H](C)[C@H](O)[C@H](C)[C@H]2OC(=O)C=CC=C[C@@H](C)[C@@H]([C@@H](C)[C@@H](O)[C@H](C)[C@@]3(O)C[C@H](O[C@H]4C[C@H](O)[C@H](O)[C@H](C)O4)[C@H](CC)[C@@H](C)O3)OC(=O)C=CC=C[C@@H]2C)C[C@H]1O[C@H]1C[C@H](O)[C@H](O)[C@H](C)O1	–	·	·	·	?
C[C@@H]1[C@@H](CC(C[C@H]2O[C@@H]3O[C@]4(C)CC[C@@H]5[C@H](C)CC[C@@H]([C@H]2C)[C@@]35OO4)C[S+](=O)([O-])c2ccc(COC(=O)N(C)C)cc2)O[C@@H]2O[C@]3(C)CC[C@H]4[C@H](C)CC[C@@H]1[C@@]24OO3 (some centres not stated)	–	·	·	·	?
COC(=O)C1CN(C#N)N(c2ccc(Cl)cc2)C12c1ccccc1-c1ccccc12 (configuration not stated)	·	8.9µM	?	·	·
CC(C)N[C@@H]1CCn2c(=O)[nH]c3cccc(c32)[C@@H]1O	–	·	·	·	?
O=c1oc2ccccc2c(O)c1C(CC(O)c1ccc(-c2ccc(Br)cc2)cc1)c1ccccc1 (configuration not stated)	–	·	·	82	–
C#C[C@]1(O)C=C[C@@H]2[C@@H]3CCC4=CC(=O)CC[C@@H]4[C@H]3CC[C@@]21CC	–	·	·	·	–
CCOC(=O)c1c(C(C#N)=CN)c2ccc(Cl)c(Cl)c2n1C	–	·	·	·	–
Cc1cccc(Cn2cccc(C(=O)Nc3ccc(F)cc3F)c2=O)c1	–	–	–	–	28µM
O=C(Nc1ccc2c(c1)OCCO2)c1cccn(Cc2cccc(F)c2)c1=O	–	–	–	–	–
Cc1ccc([N+](=O)[O-])[c]2c1[O][Hg]2	–	·	·	–	?
CCN(CC)C(=O)N[C@@H]1C=C2c3cccc4[nH]cc(c34)C[C@@H]2N(C)C1	?	·	·	64	–
N#Cc1cc2c(nc1SCC(=O)Nc1cccc(F)c1)C1CCN2CC1	–	–	–	68	?
COc1cccc2c1[C@]13CCN(CC4CC4)[C@H](C2)[C@]1(OC)CCC(=O)C3	–	·	·	·	–
